Results on 19 molecules are retold here after PubChem BioAssay (NCATS).

Inconclusive results are not listed. Active and inactive are the calls of the source. Calls follow the shape of the dose curve; as a rule, active = well fitted inhibition curve with a large enough effect; inconclusive = small, poorly fitted or top-dose-only effect; inactive = flat fitted curve, though single readings scatter.

Holding throughout (test): qHTS profiling for inhibitors of Plasmodium falciparum proliferation (AID 504749); also: nearly all actives have a fitted effect of over 60% in size
Settings in all cases: P. falciparum in erythrocytes, SYBR Green DNA, 72 h; series mostly up to 28.7 µM

The test system of one experiment is N140. In outline: (§1)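 Each compound contacts P. falciparum-infected red blood cells for 72 h at 37 C; lysis buffer (Tris, EDTA, saponin, Triton X, SYBR Green I) is added and fluorescence measured next morning; values normalized to controls.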
The subject of another experiment is P93_24. In short, it runs like this:
as §1

The subject of the next experiment is P94_40. In outline:
as §1

For another experiment, the system named is PAD. In short, it runs like this: as §1
The test system of the next experiment is PC15. In outline: as §1
In a further experiment the test system is PC26. In short, it runs like this:
as §1

In another experiment the test system is PC49. In short, it runs like this: as §1
In another experiment the test system is SC27B. In outline:
as §1

In the next experiment the test system is TAB109. In outline:
as §1

The test system of another experiment is TAB113. In outline: as §1
Potency is read from the fitted curve at half-maximal effect.

Consider `NC[C@H](O)c1ccc(O)c(O)c1`, for which the Potency result with N140, in the experiment on P93_24, in the experiment with P94_40, in the experiment with PAD, with PC15 and with PC26 was “inactive” each time. Moreover, the Potency result with PC49, in the experiment with SC27B, in the experiment on TAB109 and with TAB113 was “inactive” in each case.

For the molecule `Cc1ccc(N(CC2=NCCN2)c2cccc(O)c2)cc1`, the Potency entry in the experiment on N140, with P93_24, in the experiment with P94_40, in the experiment with PAD, with PC15 and in the experiment with PC26 was “inactive” in each case. Besides, the Potency entry in the experiment with PC49, in the experiment with SC27B, with TAB109 and with TAB113 was “inactive” in each case.

On to `Cc1[nH]c(=O)c(C#N)cc1-c1ccncc1`, for which the Potency result in the experiment on N140, in the experiment on P93_24, in the experiment on P94_40, in the experiment with PAD, in the experiment on PC15 and in the experiment on PC26 was “inactive” throughout. Also, the Potency result in the experiment on PC49, in the experiment with SC27B, with TAB109 and in the experiment with TAB113 was “inactive” in each case.

With `Cc1cn[nH]c1`, the Potency entry with N140, in the experiment on P93_24, in the experiment with P94_40, in the experiment on PAD, in the experiment with PC15 and with PC26 was “inactive” each time. Further, the Potency entry in the experiment with PC49, with SC27B, with TAB109 and in the experiment with TAB113 was “inactive” throughout.

For `O=NN(CCCl)C(=O)NCCCl`, the Potency entry with N140, in the experiment with P93_24, with P94_40, with PAD, in the experiment on PC15 and in the experiment on PC26 was “inactive” throughout. In addition, the Potency entry in the experiment with PC49, in the experiment with SC27B, in the experiment with TAB109 and in the experiment on TAB113 was “inactive” each time.

For `NC(=O)c1cnccn1`, the Potency result in the experiment on N140, in the experiment on P93_24, in the experiment on P94_40, with PAD, in the experiment on PC15 and in the experiment with PC26 was “inactive” each time. Moreover, the Potency result with PC49, in the experiment with SC27B, in the experiment on TAB109 and in the experiment on TAB113 was “inactive” each time.

`CCCCNc1cc(C(=O)O)cc(S(N)(=O)=O)c1Oc1ccccc1`: the Potency entry in the experiment with N140, in the experiment on P93_24, in the experiment on P94_40, in the experiment with PAD, in the experiment with PC15 and in the experiment on PC26 was “inactive” each time. The Potency result in the experiment on PC49, in the experiment with SC27B, with TAB109 and with TAB113 was “inactive” throughout.

With `Nc1nc2c(ncn2COCCO)c(=O)[nH]1`, the Potency result with N140, in the experiment with P93_24, in the experiment on P94_40, with PAD, in the experiment with PC15 and in the experiment with PC26 was “inactive” throughout. Moreover, the Potency result in the experiment with PC49, with SC27B, in the experiment on TAB109 and in the experiment on TAB113 was “inactive” throughout.

Take `Clc1cccc(Cl)c1NC1=NCCN1`: the Potency entry with N140, in the experiment on P93_24, in the experiment on P94_40, in the experiment with PAD, in the experiment on PC15 and in the experiment with PC26 was “inactive” throughout. Moreover, the Potency entry with PC49, with SC27B, in the experiment on TAB109 and in the experiment on TAB113 was “inactive” throughout.

With `OC(CN1CCC(Cc2ccc(F)cc2)CC1)c1ccc(Cl)cc1` (stereo not given), the Potency is 794 nM (active) with N140; 1.58 µM (active) in the experiment on P93_24; 1.58 µM (active) with P94_40; 631 nM (active) in the experiment on PAD; 2 µM (active) in the experiment on PC15; 1.51 µM (active) in the experiment on PC26. The Potency in the experiment on PC49 was 1.58 µM (active); with SC27B, 1.58 µM (active); with TAB109 it was 1.78 µM (active); in the experiment on TAB113 it was 1.41 µM (active).

Take `NS(=O)(=O)c1cc2c(cc1Cl)NC=NS2(=O)=O`: the Potency entry with N140, in the experiment on P93_24, in the experiment with P94_40, with PAD, with PC15 and in the experiment with PC26 was “inactive” throughout. Further, the Potency result in the experiment with PC49, in the experiment with SC27B, in the experiment with TAB109 and in the experiment on TAB113 was “inactive” in each case.

For `Nc1ccc(S(=O)(=O)Nc2ccnn2-c2ccccc2)cc1`, the Potency result in the experiment on N140, in the experiment on P93_24, in the experiment on P94_40, in the experiment with PAD, in the experiment on PC15 and in the experiment with PC26 was “inactive” throughout. Moreover, the Potency result in the experiment on PC49, in the experiment with SC27B, with TAB109 and in the experiment with TAB113 was “inactive” in each case.

Regarding `N#Cc1ccc(C(c2ccc(C#N)cc2)n2cncn2)cc1`, the Potency entry in the experiment with N140, with P93_24, in the experiment on P94_40, with PAD, with PC15 and in the experiment with PC26 was “inactive” each time. For the same molecule, the Potency entry with PC49, with SC27B, in the experiment on TAB109 and with TAB113 was “inactive” throughout.

With `CCCc1nn(C)c2c(=O)[nH]c(-c3cc(S(=O)(=O)N4CCN(C)CC4)ccc3OCC)nc12`, the Potency entry in the experiment on N140, in the experiment on P93_24, in the experiment on P94_40, in the experiment with PAD, in the experiment with PC15 and in the experiment with PC26 was “inactive” throughout. For the same molecule, the Potency result with PC49, in the experiment on SC27B, in the experiment with TAB109 and in the experiment on TAB113 was “inactive” each time.

Consider `O=c1n(CCCN2CCN(c3cccc(Cl)c3)CC2)nc2ccccn12`, for which the Potency result in the experiment with N140, in the experiment on P93_24, in the experiment on P94_40, in the experiment with PAD, in the experiment on PC15 and with PC26 was “inactive” each time. For the same molecule, the Potency result with PC49, with SC27B, in the experiment with TAB109 and in the experiment on TAB113 was “inactive” in each case.

Consider `CC(C[N+](C)(C)C)OC(N)=O` (stereo not given), for which the Potency result with N140, with P93_24, with P94_40, in the experiment on PAD, in the experiment with PC15 and with PC26 was “inactive” throughout. For the same molecule, the Potency result in the experiment with PC49, in the experiment with SC27B, with TAB109 and in the experiment with TAB113 was “inactive” each time.

Consider `O=C1CCC(N2C(=O)c3ccccc3C2=O)C(=O)N1` (stereo not given), for which the Potency result with N140, in the experiment on P93_24, with P94_40, in the experiment on PAD, with PC15 and in the experiment on PC26 was “inactive” throughout. In addition, the Potency result in the experiment on PC49, in the experiment with SC27B, in the experiment with TAB109 and in the experiment on TAB113 was “inactive” each time.

With `N=c1nc(N2CCCCC2)cc(N)n1O`, the Potency result in the experiment on N140, with P93_24, with P94_40, in the experiment with PAD, with PC15 and in the experiment on PC26 was “inactive” each time. Besides, the Potency result in the experiment with PC49, in the experiment with SC27B, in the experiment with TAB109 and in the experiment with TAB113 was “inactive” in each case.

On to `NCCCC(N)(C(=O)O)C(F)F` (stereo not given), for which the Potency result with N140, in the experiment with P93_24, with P94_40, in the experiment with PAD, in the experiment on PC15 and in the experiment on PC26 was “inactive” throughout. In addition, the Potency result in the experiment with PC49, in the experiment on SC27B, in the experiment on TAB109 and in the experiment on TAB113 was “inactive” in each case.
